Experimental data published in article PMC12136788.
Substitutions are numbered along the chain they refer to. Whole data set: some 5,800 sequences, median “enrichment r” near 0.54, cut for the highest 2% near 16. The sample holds the highest values, similar sequences and a random draw of the others, so the mix is not that of the screen.

B1: ENSG00000070961:be:win_601|CDS|ENSG00000070961|bound_else_gene|NA|bound_elsewhere_windowed (ssRNA)
RNA: GGGAGUUCUACAGUCCGACGAUCCAGGUCAUUCAGAUACCUGUAGCUGACAUUACUGUUGGAGAUAUUGCUCAAGUGAAAUAUGGUGAUCUUCUUCCAGCUGACGGCAUACUUAUUCAAGGCAACGAUCUUAAAAUUGAUGAACAACAGAGGAUUGAGCAUCA
B2: chr11:10770493:10770605:+|CDS|ENSG00000198730|unk|FALSE|unique (ssRNA)
RNA: GGGAGUUCUACAGUCCGACGAUCACAUGUGGCACCCAGUGAUACAGUUCUUAUGUUUAAUGUGGCCUUGGUCCUGCAAAGAUUAGCUACCUCUGUCCUGAAAGAUGAAAAAAGUAAUCUGAAGGAAGUACUUAAUGCUGUGAACAACAGAGGAUUGAGCAUCA
B3: chr1:51919672:51919773:-|3pUTR|ENSG00000169213|unk|FALSE|unique (ssRNA)
RNA: GGGAGUUCUACAGUCCGACGAUCUAUUCUUUGCCUGCCCCUGGGGUUCUCUGCAGAUGGUCCCAGUAAUAGAUACUCAGCACUAGACUAACAUAACAGGUCACUACACGGGUGCAGAAUCACUUUACAAAAGAAGACUCUGUUCAACAGAGGAUUGAGCAUCA
B4: ENSG00000107863:be:win_5751|CDS|ENSG00000107863|bound_else_gene|NA|bound_elsewhere_windowed (ssRNA)
RNA: GGGAGUUCUACAGUCCGACGAUCACCUGACCAAAUAAACGGAGAAAGCUUCCAGAACGUGAGCAAAAAUGCUAGUUCUGCAGCGAAUGCCCAACCUCAUAAACUGUCUGAAACCCCAGGCAGUAAAGCAGAGUUUCAUCCCUGCAACAGAGGAUUGAGCAUCA
B5: chr1:113685846:113685948:+|3pUTR|ENSG00000081026|unk|FALSE|unique (ssRNA)
RNA: GGGAGUUCUACAGUCCGACGAUCUAUAUACACUUGAGGUUCUGAUUAGAGAAAGAUCUGUAAAUUGCUCAUUAUUUUUUAUAUAGAUAUUUAAAAAAAACAGUUUAUGGCCUGCAUUUCUUUUACUGUCACAUUGGUUUAAUGCAACAGAGGAUUGAGCAUCA
B6: chr21:14485227:14485911:-|three_prime_utr|ENSG00000155307|control|control|control (ssRNA)
RNA: GGGAGUUCUACAGUCCGACGAUCCCCAACUAUAUAUCUACAGAUGCAUUCCAUUUUAACUCUUCUUGAGCUAAAACGUCAAAUAGGAGAGGAAGAUAAGAUAAAUAUUUGUAAAUAAAACCUAAAGUUUAAAUGUUUUAAUCUCAACAGAGGAUUGAGCAUCA
B7: chr2:158176520:158176661:-|CDS|ENSG00000153237|control|control|control (ssRNA)
RNA: GGGAGUUCUACAGUCCGACGAUCGCUGUUGUUGCUCAAUUUGAUCCUGUUAGAAUGAUGUCAGAUACAAUGGCAUCAAAAGCUAGAAUGGGCAUUGAAAUUGAAGAAGAAUUUAUUCUUCAAAAGCCACUCUUCACAUUGAAUCAACAGAGGAUUGAGCAUCA
B8: chr2:151248206:151248307:-|3pUTR|ENSG00000184898|msi1|FALSE|unique (ssRNA)
RNA: GGGAGUUCUACAGUCCGACGAUCUUUUUUUAAAGCAAAGAUUAAAUUCCCAUGUAAAACCUUCCUCCCUAUACAAAAAAGAAUAGCAGCAUUUUUAUCUUCAAUGACAAAGAAUUGAGUCCAAGAAAAUACUGUAUAAACCUUCAACAGAGGAUUGAGCAUCA
B9: chr14:55048714:55048815:+|3pUTR|ENSG00000180008|msi1|FALSE|bound_elsewhere (ssRNA)
RNA: GGGAGUUCUACAGUCCGACGAUCUUUCUAAUUUUGAACAGAUGACUCAGUCCUAAAUCUUUGCCUUUAUUUCCUAUAAAAUGUAGGUGAUACUUGUAACUCGACUUCCUGGAGUUAAUUCUUCAGCAAGAGGUGACCCUGGGACAACAGAGGAUUGAGCAUCA
B10: chr9:72354534:72354635:-|3pUTR|ENSG00000107372|msi1|FALSE|unique (ssRNA)
RNA: GGGAGUUCUACAGUCCGACGAUCGUCCUAGUUUUUACUUUUAUUCUUAAAGCAUUCAGUUUUGCUUUCAAUUUUAUGUACCUUAGUUCUGAGUUAGACCUGCAGAUGUGUACAGAUAGUUCAUAUUUAUGUAUUGCACAUAAUCAACAGAGGAUUGAGCAUCA
B11: chr10:95311796:95311897:-|3pUTR|ENSG00000095637|unk|FALSE|unique (ssRNA)
RNA: GGGAGUUCUACAGUCCGACGAUCCAGACAUAGAUUUUUCUGUUCAUUUAUUUUUCUUCAUUGCAGUGGAUUGAUUUGAUAAAUAGAUGUGUUGAAUUACUACAUUUGCUGUACAUAUUAUUUAAUAAACUUUAUUCAGAAUUGCAACAGAGGAUUGAGCAUCA
B12: chr9:72354534:72354635:-|3pUTR|ENSG00000107372|msi1|total|mutant (ssRNA)
RNA: B10 RNA with U28C, A29C, U83C, A84C, U94C, A95C, U116C, A117C
B13: ENSG00000070961:be:win_5651|3pUTR|ENSG00000070961|bound_else_gene|NA|bound_elsewhere_windowed (ssRNA)
RNA: GGGAGUUCUACAGUCCGACGAUCGUUUCUAGUCUUGGUUUUGCCAUUAAUGUGCUGCAUGAUCUUGGGAAAAUCAUUUACCCUAAAUAAGGGUGGUGGACUAUCUUGAAGAACCCUUUCAACUCUAAAAAUUGACCCUAUCAACAACAGAGGAUUGAGCAUCA
B14: chr1:17068045:17068226:-|3pUTR|ENSG00000117115|msi1|FALSE|unique (ssRNA)
RNA: GGGAGUUCUACAGUCCGACGAUCCUCCUUCCACUGCCUUGACUUUCUUCCUUUUUAUUCCUGGUGCCAUCUGUCCAGGCAGCUAGACAAGAACUUGUUCGCCAGCAGCCAGAUUCAGGCCUUCCCAGGGGCAUAAUAAGUGACCAACAGAGGAUUGAGCAUCA

What follows are binders tested against MSI1 full-length (mouse, UniProt Q61474 1-362) (assay: nsRBNS (natural sequence RNA bind-n-seq); RBNS binding buffer (assumed for nsRBNS): 25 mM Tris pH 7.5, 150 mM KCl, 3 mM MgCl2, 0.01% Triton X-100, 500 ug/ml BSA, 20 U/ml SUPERase-In, 4 C; UNK is unkempt and MSI1 is Musashi-1; names of the RNAs are library labels; protein concentration not given here; high values mean tight binding).
MSI1 full-length, sequence (Q61474 whole entry): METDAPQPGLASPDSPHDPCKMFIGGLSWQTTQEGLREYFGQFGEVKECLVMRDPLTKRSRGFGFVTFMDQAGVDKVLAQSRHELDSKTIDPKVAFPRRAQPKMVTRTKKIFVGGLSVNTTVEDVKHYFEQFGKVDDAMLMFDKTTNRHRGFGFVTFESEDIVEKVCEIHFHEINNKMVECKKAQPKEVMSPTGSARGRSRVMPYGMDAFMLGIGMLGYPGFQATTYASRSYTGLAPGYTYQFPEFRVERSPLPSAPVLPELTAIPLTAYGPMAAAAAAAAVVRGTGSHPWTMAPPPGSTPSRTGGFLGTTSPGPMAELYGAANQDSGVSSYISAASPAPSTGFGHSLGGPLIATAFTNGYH

Row | Binder | binding signal [enrichment R]
1 | B1 | 0.234
2 | B2 | 0.659
3 | B3 | 0.896
4 | B4 | 0.256
5 | B5 | 13.4
6 | B6 | 1.2
7 | B7 | 0.406
8 | B8 | 0.494
9 | B9 | 0.258
10 | B10 | 42.6
11 | B11 | 2.8
12 | B12 | 1.52
13 | B13 | 0.357
14 | B14 | 0.526
